Compounds without any hit were thinned out: in the full panel of roughly 83,000, 20% have a hit.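 The test compound was applied at a single concentration to cells in 96-well plates for 48 hours, and percent growth was recorded.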 Values without a mark were called inactive. Activity calls are given as the source filed them. How the source made its calls: active means growth percent below 10; inactive means the rest.
How the values were obtained:
Experiment in all cases: NCI-60 one-dose screen, 48 h (100 = growth as untreated, 0 = no growth, -100 = all killed)
Settings in all cases: 10 µM unless noted
[1] = test system: HCT-15 colon
[2] = test system: HT29 colon
[3] = test system: SNB-75 CNS
[4] = test system: SNB-19 CNS
[5] = test system: U251 CNS
[6] = test system: PC-3 prostate
[7] = test system: SK-MEL-5 melanoma
[8] = test system: UACC-62 melanoma
[9] = test system: LOX IMVI melanoma
[10] = test system: SK-MEL-28 melanoma
[11] = test system: EKVX NSCLC
[12] = test system: SN12C renal
[13] = test system: UO-31 renal
[14] = test system: TK-10 renal
[15] = test system: CAKI-1 renal
[16] = test system: A498 renal
[17] = test system: CCRF-CEM leukemia
[18] = test system: MOLT-4 leukemia
[19] = test system: ACHN renal

SMILES: O=C(NC1CCNCC1)c1[nH]ncc1NC(=O)c1c(Cl)cccc1Cl
- growth [1]: 72.7%
- growth [2]: -26.7% (active)
- growth [3]: -40.7% (active)
- growth [4]: 12.5%
- growth [5]: 4.47% (active)
- growth [6]: 5.97% (active)
- growth [7]: -12.8% (active)
- growth [8]: -41.9% (active)
- growth [9]: 8.93% (active)
- growth [10]: -14.5% (active)
- growth [11]: 52.5%
- growth [12]: 12.7%
- growth [13]: 70.6%
- growth [14]: 25.8%
- growth [15]: 45.4%
- growth [16]: -25.3% (active)
- growth [17]: 11.2%
- growth [18]: 5.67% (active)

SMILES: Cn1c(Nc2ccc(C(F)(F)F)cc2)nc2cc(Oc3ccnc(-c4ncc(C(F)(F)F)[nH]4)c3)ccc21
- growth [1]: 21.4%
- growth [2]: 6.83% (active)
- growth [3]: 61.2%
- growth [4]: 56.6%
- growth [5]: 46.3%
- growth [6]: 65.8%
- growth [7]: 39%
- growth [8]: 8.71% (active)
- growth [9]: 34.1%
- growth [10]: 8.35% (active)
- growth [11]: 57.9%
- growth [12]: 59.8%
- growth [13]: 28.8%
- growth [14]: 95%
- growth [15]: 34.7%
- growth [16]: 23.7%
- growth [17]: 36.6%
- growth [18]: 25.7%

SMILES: Nc1nc(Nc2ccccc2)c(C=Nc2ccccc2)c(=O)[nH]1
- growth [1]: 96.9%
- growth [2]: 101%
- growth [3]: 80.3%
- growth [4]: 89.1%
- growth [5]: 89.1%
- growth [6]: 87.5%
- growth [7]: 98.4%
- growth [8]: 84.3%
- growth [9]: 87.1%
- growth [10]: 109%
- growth [11]: 89.1%
- growth [12]: 91%
- growth [13]: 61%
- growth [14]: 116%
- growth [19]: 83.4%
- growth [15]: 68%
- growth [17]: 92.1%
- growth [18]: 81.2%

SMILES: CCNC(=O)Nc1nc2ccc(Oc3ccnc(C(=O)NC)c3)cc2s1
- growth [1]: 52.7%
- growth [2]: 29.8%
- growth [3]: 77.1%
- growth [4]: 81%
- growth [5]: 58%
- growth [6]: 76.1%
- growth [7]: 66.8%
- growth [8]: 60%
- growth [9]: 70.7%
- growth [10]: 80.3%
- growth [11]: 85.9%
- growth [12]: 91.9%
- growth [13]: 88.2%
- growth [14]: 86.5%
- growth [19]: 96.4%
- growth [15]: 92.5%
- growth [16]: 69.9%
- growth [18]: 47.9%

SMILES: COc1cc2ncnc(Nc3ccc(O)cc3)c2cc1OC
- growth [1]: 95.8%
- growth [2]: 68.2%
- growth [3]: 64%
- growth [4]: 77.7%
- growth [5]: 83.6%
- growth [6]: 91%
- growth [7]: 98.2%
- growth [8]: 76.7%
- growth [9]: 92.2%
- growth [10]: 97%
- growth [11]: 66.3%
- growth [12]: 62.2%
- growth [13]: 36.8%
- growth [14]: 2.22% (active)
- growth [19]: 31.1%
- growth [15]: 43.4%
- growth [17]: 77.7%
- growth [18]: 75.3%

SMILES: O=C(Cc1ccc(/C=C/C(=O)c2ncc[nH]2)cc1)Nc1ccc(S(F)(F)(F)(F)F)cc1
- growth [1]: 34.2%
- growth [2]: -25.7% (active)
- growth [3]: 72.8%
- growth [4]: 75.9%
- growth [5]: 37%
- growth [6]: 58.9%
- growth [7]: 98.4%
- growth [8]: 86.7%
- growth [9]: -59% (active)
- growth [10]: 100%
- growth [11]: 96.9%
- growth [12]: 80.3%
- growth [13]: 60.7%
- growth [14]: 107%
- growth [19]: 95.8%
- growth [15]: 81.7%
- growth [16]: 88.3%
- growth [18]: 53.4%

SMILES: O=C1C=CC2(NN=C(c3ccccc3)N2c2ccccc2)c2cccc(O)c21 (stereo unspecified)
- growth [1]: 16.8%
- growth [2]: 44.3%
- growth [3]: 19.9%
- growth [4]: 32%
- growth [5]: 11.2%
- growth [6]: 36%
- growth [7]: -91.5% (active)
- growth [8]: -50.4% (active)
- growth [9]: -5.86% (active)
- growth [10]: 38.2%
- growth [11]: 57.9%
- growth [12]: 7.23% (active)
- growth [13]: 22.1%
- growth [14]: 91.6%
- growth [15]: 81.7%
- growth [16]: 103%
- growth [17]: 76.5%
- growth [18]: 71.7%

SMILES: C=CCN1C(=O)c2cccc3c(-c4ccc5c(c4)ncn5C4CCCCC4)ccc(c23)C1=O
- growth [1]: 44.9%
- growth [2]: 23.4%
- growth [3]: 50.2%
- growth [4]: 76.1%
- growth [5]: 52%
- growth [6]: 22.8%
- growth [7]: -27.8% (active)
- growth [8]: 44%
- growth [9]: 50.3%
- growth [10]: 76.7%
- growth [11]: 52.9%
- growth [12]: 61.5%
- growth [13]: 34.5%
- growth [14]: 69.9%
- growth [19]: 55.3%
- growth [15]: 52.2%
- growth [16]: 76.9%
- growth [18]: 5.4% (active)

SMILES: Cc1nc(N)sc1-c1ccnc(Nc2ccc(N3CCOCC3)cc2)n1
- growth [1]: 44.7%
- growth [2]: 25.5%
- growth [3]: -11% (active)
- growth [4]: 29.9%
- growth [5]: 27.9%
- growth [6]: 38.3%
- growth [7]: 70.8%
- growth [8]: 41.6%
- growth [9]: 29.6%
- growth [10]: 61.5%
- growth [11]: 71.7%
- growth [12]: 49.8%
- growth [13]: 19.7%
- growth [14]: 39.9%
- growth [19]: 29.7%
- growth [15]: 20.8%
- growth [17]: 23%
- growth [18]: 13.8%

SMILES: COc1cc2ncnc(Nc3cccc(Cl)c3F)c2cc1OC(=O)N1CCN(C)C[C@H]1C
- growth [1]: 75.1%
- growth [2]: 53.9%
- growth [3]: 71%
- growth [4]: 83.4%
- growth [5]: 75.8%
- growth [6]: 64.4%
- growth [7]: 81.3%
- growth [8]: 77.3%
- growth [9]: 79.6%
- growth [10]: 87.3%
- growth [11]: 57.8%
- growth [12]: 50.1%
- growth [13]: 41.6%
- growth [14]: 28.1%
- growth [19]: 19.5%
- growth [15]: 43.2%
- growth [16]: 82.8%
- growth [18]: 67.7%

SMILES: Cc1cc2c(F)c(Oc3ncnn4cc(OC[C@@H](C)OC(=O)[C@H](C)N)c(C)c34)ccc2[nH]1
- growth [1]: 38.6%
- growth [2]: 6.32% (active)
- growth [3]: 55.6%
- growth [4]: 51.8%
- growth [5]: 44.8%
- growth [6]: 54.5%
- growth [7]: 42.6%
- growth [8]: 2.73% (active)
- growth [9]: 26.5%
- growth [10]: 10.5%
- growth [11]: 61.2%
- growth [12]: 55.6%
- growth [13]: 36.3%
- growth [14]: 35.6%
- growth [19]: 46.8%
- growth [15]: 48.8%
- growth [17]: 45.4%
- growth [18]: 48.3%

SMILES: CSc1nc2ncncc2[nH]1
- growth [1]: 101%
- growth [2]: 99.4%
- growth [3]: 86.7%
- growth [4]: 100%
- growth [5]: 101%
- growth [6]: 106%
- growth [7]: 101%
- growth [8]: 104%
- growth [9]: 97.5%
- growth [10]: 75.1%
- growth [11]: 91.2%
- growth [12]: 91.4%
- growth [13]: 90.7%
- growth [14]: 102%
- growth [15]: 621%
- growth [16]: 78.2%
- growth [17]: 97.7%
- growth [18]: 95%

Source: PubChem BioAssay (NCI)
